The values below come from the supplement of paper PMC5919970.

The assay relates to TYKNU. As to the kind of experiment: fractional viability relative to vehicle; TYKNU is a high-grade serous ovarian cancer line; higher = less growth inhibition. The following applies: 72 h. A digest of the protocol:
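TYKNU control cells or lentiCRISPRv2 knockout derivatives were plated at 500 cells per well in duplicate into drug-stamped 384-well plates holding a ~2100-compound library at 2 or 10 μM. Culture was in RPMI 1640 with 10% FBS at 37 °C in 5% CO2, with 72 h of drug treatment. Viability was measured by Cell Titer Glo luminescence, and the averaged duplicate treatment wells were normalised to duplicate control wells at the same plate position.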

Setting [1] is: 2uM, genotype: DNM1L knockout (sgDNM1L #1).
[2] abbreviates: 2uM, genotype: sgCTRLA1 (non-targeting control).
Where [3] appears, read: 10uM, genotype: DNM1L knockout (sgDNM1L #1).
[4] abbreviates: 10uM, genotype: sgCTRLA1 (non-targeting control).

Where a name gives a salt, the structure may show the parent alone. The full ranking holds about 2,000 compounds; the median of “fractional viability relative to vehicle” is about 0.91, and the lowest 2% start at about 0.045. This is one part of a sample in which the lowest values are shown more often than they occur.

Regarding `C[C@@H]1CC[C@@]2(OC1)O[C@H]1C[C@H]3[C@@H]4CC=C5C[C@@H](O[C@@H]6O[C@H](CO)[C@@H](O[C@@H]7O[C@@H](C)[C@H](O)[C@@H](O)[C@H]7O)[C@H](O)[C@H]6O[C@@H]6O[C@@H](C)[C@H](O)[C@@H](O)[C@H]6O)CC[C@]5(C)[C@H]4CC[C@]3(C)[C@H]1[C@@H]2C` [Dioscin], the fractional viability runs as follows: under setting [1], 0.0559; under setting [2], 0.0816; under setting [3], 0.0468; under setting [4], 0.0196.

For the molecule `Cc1cc2c(C(C)C)c(O)c(O)c(C=O)c2c(O)c1-c1c(C)cc2c(C(C)C)c(O)c(O)c(C=O)c2c1O` [Gossypol], the fractional viability by setting is: under setting [1], 0.9; under setting [2], 1.04; under setting [3], 0.253; under setting [4], 0.247.

Consider `CCN(Cc1ccc(Cl)nc1)/C(=C/[N+](=O)[O-])NC` [Nitenpyram], for which the fractional viability runs as follows: under setting [1], 0.733; under setting [2], 1.08; under setting [3], 0.638; under setting [4], 0.862.

In the case of `Cc1ccc(-n2nccn2)c(C(=O)N2CCN(c3nc4cc(Cl)ccc4o3)CC[C@H]2C)c1` [Suvorexant (MK-4305)], the fractional viability stood at 0.969 under setting [1], 1.14 under setting [2], 0.861 under setting [3] and 1.04 under setting [4].

As for `CC(C)=CCC[C@]1(C)C=Cc2c(O)c3c(c(CC=C(C)C)c2O1)O[C@]12C(=C[C@@H]4C[C@H]1C(C)(C)O[C@@]2(C/C=C(/C)C(=O)O)C4=O)C3=O` [Gambogic Acid], the fractional viability was 0.068 under setting [1], 0.0361 under setting [2], 0.0214 under setting [3] and 0.00876 under setting [4].

In the case of `CN(C)Cc1c[nH]c2ccccc12` [Gramine], the fractional viability stood at 0.908 under setting [1], 1.14 under setting [2], 0.859 under setting [3] and 0.971 under setting [4].

Turning to `[O-][n+]1ccccc1[S-].[O-][n+]1ccccc1[S-].[Zn+2]` [Zinc Pyrithione], the fractional viability under setting [1] stood at 0.0424, the fractional viability under setting [2] was determined as 0.0207, the fractional viability under setting [3] was 0.0251 and the fractional viability under setting [4] was 0.0128.

With `Cc1sc2c(c1C)C(c1ccc(Cl)cc1)=N[C@@H](CC(N)=O)c1nnc(C)n1-2`, the fractional viability turned out to be 0.35 under setting [1], 0.412 under setting [2], 0.319 under setting [3] and 0.408 under setting [4].

`c1ccc([C@@H]2C[C@H]2NC2CCNCC2)cc1` registered a fractional viability under setting [1] of 0.728, a fractional viability under setting [2] of 0.964, a fractional viability under setting [3] of 0.712 and a fractional viability under setting [4] of 0.824.

Regarding `CC(=O)Nc1ccc(Cc2ccc(NC(C)=O)cc2)cc1`, the fractional viability under setting [1] was 0.759, the fractional viability under setting [2] came to 0.99, the fractional viability under setting [3] amounted to 0.747 and the fractional viability under setting [4] was 0.791.

Take `O=C(O[C@H]1C[C@H]2CC[C@@H](C1)[N+]21CCCC1)C(O)(c1ccccc1)c1ccccc1` [Trospium chloride]: the fractional viability was 0.962 under setting [1], 1.06 under setting [2], 0.908 under setting [3] and 1.09 under setting [4].

For `Cc1cccc(Cc2c[nH]cn2)c1C` [Detomidine HCl], the fractional viability reads like this: under setting [1], 1.07; under setting [2], 1.01; under setting [3], 0.798; under setting [4], 1.1.

`CN[C@@H]1C[C@H]2O[C@@](C)([C@@H]1OC)n1c3ccccc3c3c4c(c5c6ccccc6n2c5c31)C(=O)NC4` [Staurosporine] gave a fractional viability under setting [1] of 0.092, a fractional viability under setting [2] of 0.066, a fractional viability under setting [3] of 0.0336 and a fractional viability under setting [4] of 0.0269.

`Cn1c(COP(=O)(NCCBr)NCCBr)cnc1[N+](=O)[O-]` came in with a fractional viability under setting [1] of 1.47, a fractional viability under setting [2] of 1.27, a fractional viability under setting [3] of 0.89 and a fractional viability under setting [4] of 1.27.

In the case of `CCN(CC)C(=O)c1ccc(C2=CC3(CCNCC3)Oc3cccc(O)c32)cc1`, the fractional viability is 1.05 under setting [1], 1.03 under setting [2], 0.914 under setting [3] and 0.931 under setting [4].

As for `C[C@@H]1O[C@@H](O[C@H]2C[C@@H](O)[C@]3(CO)[C@H]4[C@H](O)C[C@]5(C)[C@@H](C6=CC(=O)OC6)CC[C@]5(O)[C@@H]4CC[C@]3(O)C2)[C@H](O)[C@H](O)[C@H]1O` [Ouabain], the fractional viability reads like this: under setting [1], 0.05; under setting [2], 0.0369; under setting [3], 0.0346; under setting [4], 0.0311.

As for `N#C[C@H](O[C@@H]1O[C@H](C(=O)O)[C@@H](O)[C@H](O)[C@H]1O)c1ccccc1` [Laetrile], the fractional viability is 0.984 under setting [1], 1.23 under setting [2], 0.709 under setting [3] and 1.16 under setting [4].

`COc1cc(-n2c(=S)[nH]c3ccccc3c2=O)c(Cl)cc1Cl` [Mdivi-1] came in with a fractional viability under setting [1] of 0.879, a fractional viability under setting [2] of 0.994, a fractional viability under setting [3] of 0.654 and a fractional viability under setting [4] of 0.851.

Take `Cc1cccc(C)c1NC(=O)CN1CCCC1=O` [Nefiracetam]: the fractional viability reads like this: under setting [1], 0.909; under setting [2], 1.08; under setting [3], 1.02; under setting [4], 1.16.

For the molecule `CC(C)N(CCNC(=O)CN1CCCC1=O)C(C)C` [Pramiracetam], the fractional viability was determined as 0.94 under setting [1], 1.16 under setting [2], 0.882 under setting [3] and 1.02 under setting [4].

`C[C@@H]1[C@H](O)[C@@H](C)/C=C/C=C/CC/C=C/C=C/C=C/C=C/[C@H](O[C@H]2O[C@@H](C)[C@H](O)[C@@H](N)[C@H]2O)C[C@@H]2O[C@](O)(C[C@@H](O)[C@H](O)CC[C@@H](O)C[C@@H](O)C[C@@H](O)CC(=O)O[C@H]1C)C[C@H](O)[C@H]2C(=O)O` [Nystatin (Fungicidin)]: the fractional viability was found to be 0.929 under setting [1], 1.11 under setting [2], 0.854 under setting [3] and 1.03 under setting [4].

Turning to `O=C(O)c1nn(Cc2ccc(Cl)cc2Cl)c2ccccc12` [Lonidamine], the fractional viability runs as follows: under setting [1], 0.961; under setting [2], 1.06; under setting [3], 0.87; under setting [4], 1.16.

As to `Cc1sc2c(c1C)C(c1ccc(Cl)cc1)=N[C@@H](CC(=O)OC(C)(C)C)c1nnc(C)n1-2`, the fractional viability under setting [1] was 0.37, the fractional viability under setting [2] came to 0.516, the fractional viability under setting [3] was found to be 0.278 and the fractional viability under setting [4] worked out at 0.394.

On to `O=C(O)CNC(=O)c1c(O)c2ccccc2n(Cc2ccccc2)c1=O`, for which the fractional viability stood at 1.04 under setting [1], 1.17 under setting [2], 0.762 under setting [3] and 1 under setting [4].

`O=c1[nH]c2ccc(Cl)cc2c(N[C@@H]2CN3CCC2CC3)c1-c1nc2ccccc2[nH]1` registered a fractional viability under setting [1] of 0.154, a fractional viability under setting [2] of 0.195, a fractional viability under setting [3] of 0.0777 and a fractional viability under setting [4] of 0.0446.

Take `O=S(=O)(CC1CS1)c1ccc(Oc2ccccc2)cc1` (stereo unspecified): the fractional viability under setting [1] came out at 0.744, the fractional viability under setting [2] amounted to 0.851, the fractional viability under setting [3] came to 0.163 and the fractional viability under setting [4] was determined as 0.172.

In the case of `C[C@](O)(COc1ccc(C#N)cc1)C(=O)Nc1ccc(C#N)c(C(F)(F)F)c1`, the fractional viability is, setting by setting: under setting [1], 1; under setting [2], 1.13; under setting [3], 0.879; under setting [4], 1.03.

For the molecule `CCN1CCN(C(=O)Cc2ccc(Nc3ncc(F)c(Nc4ccc(C(=O)Nc5ccccc5Cl)cc4)n3)cc2)CC1` [Aurora A Inhibitor I], the fractional viability was 0.904 under setting [1], 0.926 under setting [2], 0.0479 under setting [3] and 0.0775 under setting [4].

As for `NC(=O)CN1CC(O)CC1=O` (stereo unspecified) [Oxiracetam], the fractional viability is, setting by setting: under setting [1], 0.755; under setting [2], 1.16; under setting [3], 0.688; under setting [4], 0.976.

In the case of `C#C[C@]1(O)C=C[C@H]2[C@@H]3CCC4=CC(=O)CC[C@@H]4[C@H]3CC[C@@]21CC` [Gestodene], the fractional viability runs as follows: under setting [1], 1.13; under setting [2], 1.04; under setting [3], 0.861; under setting [4], 0.945.

For `CC1=C(O)C(=O)C=C2C1=CC=C1[C@@]2(C)CC[C@@]2(C)[C@@H]3C[C@](C)(C(=O)O)CC[C@]3(C)CC[C@]12C` [Celastrol], the fractional viability is 0.0457 under setting [1], 0.0557 under setting [2], 0.0154 under setting [3] and 0.0139 under setting [4].

For the molecule `CC(C)(C)c1cc(C=C(C#N)C#N)cc(Br)c1O`, the fractional viability came out at 1.21 under setting [1], 1.08 under setting [2], 1.09 under setting [3] and 0.939 under setting [4].

For the molecule `CCOc1ccccc1-n1c(C(C)N2CCN(C(=O)COc3ccc(Cl)cc3)CC2)nc2ccccc2c1=O` (stereo unspecified) [Erastin], the fractional viability runs as follows: under setting [1], 0.123; under setting [2], 0.0716; under setting [3], 0.0411; under setting [4], 0.0416.

Regarding `O=[N+]([O-])/C=C/c1ccc2c(c1)OCO2`, the fractional viability under setting [1] is 0.362, the fractional viability under setting [2] amounted to 0.336, the fractional viability under setting [3] was 0.0604 and the fractional viability under setting [4] came to 0.0474.
